The nature of test [1]: A CellTox Green Cytotoxicity Assay to monitor cytotoxicity in HEK293 cells - 32 hour (AID 1224881). Also: nearly all actives have a fitted effect of over 40% in size. Also: potency is read from the fitted curve at half-maximal effect. Put shortly:
(§1)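 Seeding of HEK293 cells together with cytotoxicity dye preceded a 5 h incubation at 37 C/5% CO2. Test compounds in DMSO were then added and fluorescence monitored across 40 h.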

Test [2] is described as follows: A CellTox Green Cytotoxicity Assay to monitor cytotoxicity in HEK293 cells - 8 hour (AID 1224884). Also: nearly all actives have a fitted effect of over 35% in size. Also: potency is read from the fitted curve at half-maximal effect. The gist of the method: as §1
Test [3] is described as follows: qHTS RealTime-Glo MT Cell Viability Assay in HepG2 cells - 16 hour (AID 1224885). Also: nearly all actives have a fitted effect of over 50% in size. Put shortly:
(§2)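 Viability was tracked continuously by NanoLuc luminescence from prosubstrate reduced by living HepG2 cells, at successive time points over 40 h of compound exposure. Cells with reagent were preincubated 5 h at 37 °C before compound addition.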

The nature of test [4]: qHTS RealTime-Glo MT Cell Viability Assay in HEK293 cells - 24 hour (AID 1224886). Also: nearly all actives have a fitted effect of over 50% in size. Also: potency is read from the fitted curve at half-maximal effect. The gist of the method:
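Viability tracked continuously by luminescence as live cells reduce a prosubstrate for NanoLuc; HEK293 cells preincubated 5 h, compound-treated at 37 C, and read at 0, 8, 16, 24, 32 and 40 h.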
For orientation: Quantitative high-throughput screening tests each substance at several concentrations.

A short description of test [5]: qHTS RealTime-Glo MT Cell Viability Assay in HEK293 cells - 8 hour (AID 1224887). Also: nearly all actives have a fitted effect of over 50% in size. Also: potency is read from the fitted curve at half-maximal effect. Put shortly: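 Tox21 screen in HEK293 using RealTime-Glo MT chemistry, with cells and reagent co-dispensed. Luminescence proportional to viable cell number was captured at intervals during 40 h compound exposure at 37 C.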
Test [6] can be described thus: A CellTox Green Cytotoxicity Assay to monitor cytotoxicity in HEK293 cells - 16 hour (AID 1224888). Also: nearly all actives have a fitted effect of over 35% in size. Also: potency is read from the fitted curve at half-maximal effect. The gist of the method:
as §1

Test [7] in a line: qHTS RealTime-Glo MT Cell Viability Assay in HepG2 cells - 0 hour (AID 1224889). Also: nearly all actives have a fitted effect of over 50% in size. Also: potency is read from the fitted curve at half-maximal effect. The gist of the method: as §2
A short description of test [8]: A CellTox Green Cytotoxicity Assay to monitor cytotoxicity in HepG2 cells - 0 hour (AID 1224882). Also: nearly all actives have a fitted effect of over 35% in size. The gist of the method:
(§3)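 Nonlytic assay: viable cells exclude the dye, so fluorescence scales with cell death. HepG2 at 600 cells/well, compounds added after 5 h, signal read across 40 h.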

The nature of test [9]: A CellTox Green Cytotoxicity Assay to monitor cytotoxicity in HepG2 cells - 32 hour (AID 1224883). Also: nearly all actives have a fitted effect of over 50% in size. Also: potency is read from the fitted curve at half-maximal effect. The gist of the method:
as §3

Potency data for 18 compounds are collected here from PubChem BioAssay (Tox21).

Results filed as inconclusive are left out. Calls of active or inactive are those of the source. Calls follow the shape of the dose curve; as a rule, active = well fitted curve in the direction sought with a large enough effect in the repeat runs; inconclusive = weak or mixed curves; inactive = no such curve, though single readings can be large; an effect the other way counts as inactive or inconclusive.

Take `C[C@@H]1C[C@H]2[C@@H]3CCC4=CC(=O)C=C[C@]4(C)[C@@]3(F)[C@@H](O)C[C@]2(C)[C@@]1(O)C(=O)CO`: the Potency entry in test [1], in [2], in test [3], in test [4], in test [5] and in test [6] was “inactive” in each case. The Potency in [7] is 22.2 µM (active).
For the compound `NC(=O)Cn1c(=O)cc(CCN2CCN(c3nccc4sccc34)CC2)c2ccc(F)cc21`, the Potency result in [1], in test [8], in test [2] and in test [6] was “inactive” throughout. Also, the Potency is 49 µM (active) in [4] and 13.8 µM (active) in test [7].
On to `c1cnc2c(n1)CCCC2`, for which the Potency in test [1], in [9], in test [2] and in test [6] was 43.6 µM (active) throughout. The Potency entry in [3], in [4] and in test [5] was “inactive” throughout.
Turning to `COC(OC)(C(=O)c1ccccc1)c1ccccc1`, the Potency entry in test [1], in [9], in test [2], in test [3], in test [4] and in [5] was “inactive” each time. For the same compound, the Potency result in test [6] and in [7] was “inactive” throughout.
As for `CN(C)C(=O)Nc1ccc(Oc2ccc(Cl)cc2)cc1`, the Potency result in [1], in test [8], in test [2], in test [3], in [6] and in test [7] was “inactive” each time.
As for `CN1CCN(CCCN2c3ccccc3Sc3ccc(S(=O)(=O)N(C)C)cc32)CC1`, the Potency result in [8], in [2] and in [6] was “inactive” in each case. The Potency in [9] was 26.8 µM (active).
In the case of `C[C@]12CCC(=O)C=C1C=C[C@@H]1[C@@H]2CC[C@@]2(C)[C@H]1CC[C@@]21CCC(=O)O1`, the Potency result in test [1], in [9], in test [2], in test [3], in test [4] and in test [5] was “inactive” in each case. Further, the Potency result in [6] is “inactive”. Besides, in test [7], the Potency is 7.56 µM (active).
In the case of `c1ccc(COCc2ccccc2)cc1`, the Potency entry in test [1], in [8], in test [9], in test [2], in test [3] and in test [4] was “inactive” each time. Besides, the Potency result in test [6] is “inactive”.
Take `CCN(Cc1cccc(S(=O)(=O)O)c1)c1ccc(C(=C2C=CC(=[N+](CC)Cc3cccc(S(=O)(=O)[O-])c3)C=C2)c2ccccc2)cc1`: the Potency result in test [1], in [8], in test [2], in test [3], in test [4] and in test [5] was “inactive” throughout. Besides, in test [6], the Potency entry was “inactive”.
In the case of `CC[C@@H]([C@H](C)O)n1ncn(-c2ccc(N3CCN(c4ccc(OC[C@@H]5CO[C@@](Cn6cncn6)(c6ccc(F)cc6F)C5)cc4)CC3)cc2)c1=O`, the Potency entry in test [1], in [9], in [2], in test [6] and in test [7] was “inactive” throughout. Besides, the figures for the Potency in test [4] and in [5] were 2.68 µM (active) and 6.01 µM (active), respectively.
With `CO[Si](C)(OC)OC`, the Potency entry in [1], in test [2], in test [3], in [4], in [5] and in [6] was “inactive” in each case. Further, the Potency result in [7] is “inactive”.
On to `C[N+](C)(C)CCOC(N)=O`, for which the Potency entry in [1], in test [8], in test [2], in test [3], in test [4] and in [5] was “inactive” each time. The Potency result in [6] and in [7] was “inactive” throughout.
For `Oc1ccc(Nc2ccccc2)cc1`, the Potency entry in [8], in test [9], in [2] and in test [6] was “inactive” in each case. The Potency in test [4] was 21.9 µM (active); in [5], 17.4 µM (active).
Regarding `CCCCCCCCCCCC[N+](C)(C)CCCS(=O)(=O)[O-]`, the Potency entry in test [8], in test [9], in test [3] and in [4] was “inactive” throughout.
For `CC(=O)Oc1ccc(C(=C2CCCCC2)c2ccc(OC(C)=O)cc2)cc1`, the Potency result in test [1], in test [9], in test [2], in test [3], in [4] and in test [5] was “inactive” in each case. Besides, the Potency result in [6] and in [7] was “inactive” throughout.
`CCCCCCCC/C=C\CCCCCCCC(=O)OC`: the Potency entry in test [1], in test [9], in test [2], in test [3], in test [4] and in [5] was “inactive” throughout. Further, the Potency result in [6] was “inactive”.
For the compound `CSc1ccc(Oc2ccc(S(N)(=O)=O)cc2CN(C)C)cc1C`, the Potency entry in test [1], in test [8], in [2] and in test [3] was “inactive” in each case. The Potency in [4] is 49 µM (active).
Turning to `CCCCCCCCCCOS(=O)(=O)O`, the Potency result in test [1], in [8], in test [2], in test [3], in test [4] and in test [7] was “inactive” each time.
